# From PubChem BioAssay
# In the library only some 1.1% were active in any assay of this set; here they are far more common.
# HttQ103 aggreg: reduces HttQ103-GFP aggregates in PC12 cells; hit rate 1.1% among 220,000; Potency, µM (titrated, usually from 46.1 µM), for inactives: at the highest dose activity change, negative = inhibition, most hits filed as inhibitors; PC12 HttQ103-GFP aggregates, Acumen cytometry, 40 h; note: potency is the fitted concentration of half-maximal effect; % is set by controls: 0 for no effect and ±100 for the full control effect; nearly all actives have a fitted effect of over 60% in size
#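 Multiplexed with ATP-based cell death, this channel scores GFP aggregates in PC12 cells expressing inducible HTTex1-Q103-GFP. Induction used 100 nM tebufenozide; compounds were tested in concentration series.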
# HTT cytoprotect: protects HTT-Q103 PC12 cells, measured by ATP. PC12 HTT-Q103 induced, cytoprotection, ATP luminescence, 40 h. Potency, µM (doses to about 56.4 µM), without a hit: cytoprotection (ATP increase), usual class: activators. hit rate 0.14% among 230,000; note: potency is the fitted concentration of half-maximal effect; % of control where 0% means no effect; nearly all actives have a fitted effect of over 45% in size
#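 Compounds were screened for protection of PC12 cells against cell death after tebufenozide induction (100 nM final) of mutant Huntingtin exon 1 (Q103) fused to GFP.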
# Lamin A splicing: LMNA splicing modulation; HeLa LMNA splicing GFP/RFP minigene ratio, 48 h; Potency, µM (highest dose often 46.1 µM), without a hit: at the highest dose ratio change, negative = inhibition, most hits filed as inhibitors; hit rate 0.01% among 200,000; AID 1487; active = well fitted inhibition curve with a large enough effect in the signal ratio, with a control signal flat, not every such curve was filed as active; inconclusive = small, poorly fitted or top-dose-only effect, or effect the other way, or a change in a side signal; the % refers to the signal ratio; note: potency is the fitted concentration of half-maximal effect; % is set by controls: 0 for no effect and ±100 for the full control effect
#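 S3 HeLa stable clones carrying a lamin A-EGFP splicing minigene plus DsRed2 were seeded at 600 cells/well in Opti-MEM with 2% FBS, pin-dosed and incubated 48 h at 37°C. Acumen cytometry (488 nm) gave the GFP/RFP total-intensity ratio.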
# MBNL1 CUG block: MBNL1-poly(CUG) RNA binding inhibition | Q9NR56 | TR-FRET MBNL1-His/biotin-(CUG)12 binding, 665/545 ratio | Potency, µM (highest dose often 57.5 µM), inactives show top-dose activity change, negative = inhibition, usual class: inhibitors | hit rate 0.036% among 280,000; active = well fitted inhibition curve with a large enough effect in the signal ratio, with a control signal flat, not every such curve was filed as active; inconclusive = small, poorly fitted or top-dose-only effect, or effect the other way, or a change in a side signal; inactive = no such curve, though single readings can be large or run the other way; the % refers to the signal ratio; note: potency is the fitted concentration of half-maximal effect; % is set by controls: 0 for no effect and ±100 for the full control effect
#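 MBNL1-His + Biotin-(CUG)12, cpd titration 92 nM–58 uM; Tb anti-His Ab 0.055 ng/ul, SA-XL665 5 nM (final); 60 min RT; ratiometric 665/545 nm, Ex 340 nm; normalized to buffer and full-complex controls.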
# CBFb-RUNX1 inh: blocks binding between human CBF-beta and RUNX1 | Q01196+Q13951 | AlphaScreen CBFb-His/RUNX1-biotin binding, biochemical | Potency, µM (series often up to 59.8 µM), for inactives: at the top dose activity, negative = inhibition, usual class: inhibitors | 230,000 tested, under 10 active; note: % of control where 0% means no effect
#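 CBFb-His/RUNX1-biotin, 30 nM each, preincubated 20 min RT; compound 15 min RT; Ni + streptavidin beads 50 ng each, 90 min RT; AlphaScreen read.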
# NPSR antag: neuropeptide S receptor (human) antagonism, cAMP | Q6W5P4 | CHO-NPSR cells, cAMP TR-FRET, antagonist mode | Potency, µM (doses to about 38.3 µM), inactives show at the top dose activity change, negative = inhibition, usual class: inhibitors | hit rate 1% among 220,000 | AID 1461; note: potency is the fitted concentration of half-maximal effect; % is set by controls: 0 for no effect and ±100 for the full control effect; nearly all actives have a fitted effect of over 50% in size
# Target sequence (Q6W5P4 whole entry, looked up): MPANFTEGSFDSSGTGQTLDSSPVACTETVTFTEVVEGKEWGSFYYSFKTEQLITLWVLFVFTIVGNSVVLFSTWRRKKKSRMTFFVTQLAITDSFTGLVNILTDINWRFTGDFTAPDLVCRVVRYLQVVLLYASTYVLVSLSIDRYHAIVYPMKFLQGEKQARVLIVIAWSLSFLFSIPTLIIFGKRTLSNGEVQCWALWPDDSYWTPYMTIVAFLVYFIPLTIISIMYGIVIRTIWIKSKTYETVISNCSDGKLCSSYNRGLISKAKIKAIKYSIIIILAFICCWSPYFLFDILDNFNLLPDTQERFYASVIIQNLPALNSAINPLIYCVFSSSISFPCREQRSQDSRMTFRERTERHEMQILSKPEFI
# MBNL1-CUG FRET: blocks human MBNL1 binding to CUG repeat RNA, TR-FRET validation; shares compounds with MBNL1 CUG block; TR-FRET MBNL1-His / biotin-(CUG)12 binding, 60 min; Potency, µM (highest dose often 57.6 µM), for the others: at the top dose activity change, negative = inhibition, usual class: inhibitors; hit rate 50% among 140; AID 493199
# MBNL1-CUG Alpha: confirmation of MBNL1-(CUG)12 RNA binding inhibitors, orthogonal format. shares compounds with MBNL1 CUG block. AlphaScreen MBNL1-His / biotin-(CUG)12 binding. Potency, µM (highest dose often 57.7 µM), without a hit: at the highest dose activity, negative = inhibition, hits mostly inhibitors. hit rate 30% among 140
# MBNL1 HTRF CS: hit in HTRF counterscreen for MBNL1-poly(CUG) binding inhibitors; Potency, µM (doses to about 57.6 µM), without a hit: at the top dose activity, negative = inhibition, hits mostly inhibitors; hit rate 20% among 120; AID 651843; shares compounds with MBNL1 CUG block; His-Menin/biotin-MLL peptide TR-FRET counterscreen
# An asterisk follows results filed as active; u = inconclusive; x = no result given; [ ] = remark or other dose. Unless noted, calls come from the whole dose curve; as a rule, active = well fitted curve in the direction sought with a large enough effect; inconclusive = small, poorly fitted or top-dose-only effect, or another doubt; inactive = no such curve, though single readings can be large; an effect the other way counts as inactive or inconclusive.
SMILES,HttQ103 aggreg,HTT cytoprotect,Lamin A splicing,MBNL1 CUG block,CBFb-RUNX1 inh,NPSR antag,MBNL1-CUG FRET,MBNL1-CUG Alpha,MBNL1 HTRF CS
CCOC(=O)CCCCC(=O)c1[nH]c(=O)[nH]c1CSc1nc(C)cc(=O)[nH]1,-6%,5%[0.074 µM],-1%,1.8µM*,-24%,-16%[46.1 µM],0.52µM*,0.073µM*,3.7µM*
Cc1ccc(-c2noc(CCC(=O)NCCc3ccccc3Cl)n2)cc1,-3%,-8%[10 µM],-16%,-7%,14%,-18%[46.1 µM],x,x,x
O=C(CSc1ccc(Cl)cc1)N1CCC(c2nc3ccccc3s2)CC1,u,-27%,-2%,1%,1%,-20%[46.1 µM],x,x,x
Cc1cc(N2CCN(C)CC2)nc2ccc(NC(=S)NCCN3CCc4ccccc4C3)cc12,u,-5%,x,25µM*,0%,-41%,-20%,-25%,-19%
Cc1cn(C2OC(COC(=O)c3ccccc3)C(OC(=O)c3ccccc3)C2OC(=O)c2ccccc2)c(=O)[nH]c1=O (configuration not stated),-13%,-7%[10 µM],-7%,7%,-2%,-15%,x,x,x
O=C(O)CNCCc1ccccc1,x,0%[10 µM],x,x,x,x,x,x,x
CC1CCN(S(=O)(=O)N2CCC(C(=O)NCc3ccccc3Cl)CC2)CC1,x,x,-14%[46 µM],x,x,x,x,x,x
CCOC(=O)C(CCc1ccccc1)NC(C)C(=O)N1C(C(=O)O)CC2CCCC21 (configuration not stated),x,x,-10%,x,x,x,x,x,x
COc1ccc(-c2nc(SCC(=O)Nc3cc(C)on3)n[nH]2)cc1,10%,-13%,3%,40µM*,3%,-8%[46.1 µM],16µM*,-9%,u
COc1cccc(NC(=O)Nc2cccs2)c1,u,-5%[10 µM],-6%,11%,4%,-8%[46.1 µM],x,x,x
